PBM binding z-score data for 40 sequences are collected here from the supplement of paper PMC6555819.

In this test the test system is VDR:RXRa (NR concentration 270 nM, RXRa partner concentration 90 nM). Briefly: PBM binding z-score (relative to random genomic background probes); higher = stronger binding; sequences stand for … in GC…GCGATTGACAGCGTAGAATGAAGG
The procedure:
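Protein-binding microarray (Agilent 4x180K custom design, double-stranded 60-nt probes: 5' GC cap, 34-nt variable region, 24-nt constant primer region; full probe sequence given). Purified or IVT nuclear receptor:RXRα heterodimers (3:1 NR:RXRα, mostly 270:90 nM) or homodimers were incubated for 1 h in PBS with 2% milk and no ligand, then detected with Alexa488 antibodies. Fluorescence from o1-orientation probes (~5 replicates averaged) was converted to z-scores against 500 random hg19 background probes. Variable regions are seed direct-repeat (DR0–DR5) sites, all their single-nucleotide variants and half-site ablations.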
As to CAAACTAGGTCACCAGGACAGTGAAGAGGTTGGA, the PBM binding z-score came to 2.3.
Consider ATATGTAGGATATCGGGTCATTCAGTTTGCGCAT, for which the PBM binding z-score was determined as 4.94.
Take CTATGTAGGTTAAGGTGGTCATTCAGTTTGAAAG: the PBM binding z-score came to 2.29.
TCGAGTTGGTTACGGGGGCATTCAGGGATGAAGA had a PBM binding z-score of 3.63.
Regarding TTACCAAGGTAAAAGGTCGTTGATGCACGCCTTG, the PBM binding z-score was determined as 2.6.
With CCCGCTAGGTCATGGTCAGCTAATCTACAGTATG the figure was 1.69; with CCTGGCAGGCCAGGGTCACTCAAGCATTTCGCTT, 2.52.
Take ATACGTAGGTTATCGGGTCATTCAGTTTGCGCAT: the PBM binding z-score came to 5.06.
Then CTTAGTTGGTCAGGAGGTCACACACCGGATATGA, with 3.78.
With AGTCAAAGTTCACGAGGTAACGTAAGATTCAGCT the figure was 4.94.
The sequence ATCGAAAGGTCGTGAGGTGACTATACAGAAAGGC gave a PBM binding z-score of 3.64.
Consider TGAATGAAGTTAAAGATCAGGGAACGTGGCGTCG, for which the PBM binding z-score is -0.41.
Then CCTAGTTGGGCAGGAGGTCACACACCGGATATGA, with 3.09; and TCTAGTAGGTTACGGGGGCATTCAGGGATGAAGA, with 4.39.
Then CCTACTGGGTCATTCAGAGGTCATTGATCATATG, with 6.25; and CCTAGTTGGTCAGGAAGTCACACACCGGATATGA, with 0.604.
With ATATGTAGGTTAGGGGCATTCAGAAAGTAGGGAA the figure was 1.44.
For CTCGAAAGGGCGTGCTCAGGTGAGTATACCAAAC, the PBM binding z-score is -0.0475.
Sequence ATATGTAGGTTAGGGTCATTAAGAAAGTAGGGAA returned a PBM binding z-score of 3.86.
CTATATAGGTTAAGGGGGTCATTCAGTTTGAAAG yielded a PBM binding z-score of 7.71.
With AATTCAGGGTCACTAGGCCAGAGTAGGTACGAAT the figure was 4.79; with CTAACTAGGTCACAGAGGTCAAAGTCCGTGCGTA, 8.06; with CGAACTAGGTCAAAGGACAGTCAAAGGCGACGTA, 1.69.
Then CCGAGTAGGTTACGAGGGGGCATCCAGTGCGAAT, with 4.75.
With ATATGTAGGTTAGGGTCACTCAGAAAGTAGGGAA the figure was 3.98; with CAAACTAGGTCACAGAGGTCAAAGTTCGTGCGTA, 8.36.
Consider ACTAGTTGGTCAGCTGAGGTCACACACAATTCGG, for which the PBM binding z-score stood at 4.67.
For the sequence TCTAGTTGGTGACGGAGGTCACACACGACGGGTA, the PBM binding z-score was found to be 3.98.
On to TCGACTAGGTTACGGGGGCATTCAGGGATGAAGA, for which the PBM binding z-score came out at 4.04.
Sequence GCTGCTAGGTCAACTGAGGGTCAGCTAAAGCTCG showed a PBM binding z-score of 4.26.
Then TAGCCTAGGTCATAGGGCCAGTATAGTACGCATC, with 1.96.
CGGCCAAGGTCAAAGGTCAGTGAAGAGATGACGG had a PBM binding z-score of 6.67.
With CCTTGCGGGTCACTGACAGGTTATAGCATTTGGA the figure was 3.13; with CCTACTGGGCCATTGAGAGGTCATTGATCATATG, 3.81; with CGTCCAAGGTCAATGTTAGGTCAGTGAAAGCATT, 4.92.
ATACGTAGGTTACATCCGGGTCATTCAGGCTATG returned a PBM binding z-score of 4.16.
With CCTACTGGGCCAAAACGGTCATTGATGCCGATAA the figure was -0.116; with CTATGTAGGTTAAGGAGGTCATTCAGTTTGAAAG, 6.83; with CCTGCTAGGTCAATGGTCAGCTCAAGCAGCTCGC, 0.923.
For the sequence GCTGCTAGGTCGACTGATGGTCAGCTAAAGCTCG, the PBM binding z-score is -0.493.
